Data reported in PubChem BioAssay AID834 (PCMD, 2007).
Out of some 85,000 compounds screened, about 120 (0.14%) were called active. The full list was thinned out, with actives kept by preference. A number with no mark means an inactive call.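 Rule for the calls: active = inhibition above 20%; inactive = inhibition below 20%.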

assay: clotrimazole potentiators killing Candida biofilms, primary screen, with clotrimazole, Alamar Blue (AID 834);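 note: preformed 24 hr biofilms exposed to compound for 48 hr; 0% = biofilm without compound and 100% = blank killed by clotrimazole plus chlorhexidine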; conditions: C. albicans biofilm + clotrimazole, at 6 µM, active compounds read high

Going from Cc1ccc(N(Cc2ccc(C(=O)Nc3ccccc3C(=O)NCc3ccco3)cc2)S(C)(=O)=O)cc1C to CCC(C)NC(=O)c1ccccc1NC(=O)c1ccccc1N(C)S(C)(=O)=O (stereo unspecified), the inhibition falls from 0.88% to -0.05%.

Going from COc1cc2c(cc1OC)C(C(C)C)=NC(C)(C)C2 to COc1ccc(Br)cc1CN1CCN(C(=O)c2cccc(OC)c2OC)CC1, the inhibition falls from 4.82% to -0.18%.

Compared with COc1ccc(Nc2ncc(C(=O)N3CCN(c4ccccc4OC)CC3)c3ccccc23)cc1, Cc1cccc(N2CCN(C(=O)c3cnn4c(C(F)F)cc(-c5ccccc5)nc34)CC2)c1C is lower in inhibition: 10.1% for the first, 7.54% for the second.

Going from Cc1[nH]n(-c2ccc(Cl)cc2)c(=O)c1/C=N/n1c(C)nc2ccccc2c1=O to COC(=O)c1ccccc1Sc1c(/C=N/OCc2ccc(Cl)cc2)c(C(F)(F)F)nn1C, the inhibition falls from 7.46% to -1.64%.

Going from COC(=O)Nc1ncc(CN2CCCCC2)s1 to O=C(CN1CCOCC1)Nc1ccccc1, the inhibition rises from -1.41% to 2.89%.

Compared with CN(C)S(=O)(=O)c1ccc(N2CCCC2)c(C(=O)NCc2ccccc2)c1, CCN(c1ccccc1)S(=O)(=O)c1ccc(C(=O)Nc2nccs2)cc1 is higher in inhibition: -0.61% for the first, 2.15% for the second.

First: S=C1NC(c2ccccc2)=NCN1c1ccc(Br)cc1
Second: N#CC1=C(SCc2ccc(C#N)cc2)N=C(N)C(c2nc(-c3ccccc3)cs2)C12CCCCC2 (stereo unspecified)
The inhibition of the first is higher: 5.98% for the first, -2.54% for the second.

Going from C=CCOC(=O)C1=C(C)NC(SCC(=O)OCC)=C(C#N)C1c1ccc(C)cc1 (stereo unspecified) to Cc1ccc(CCN2CC(C(=O)O)CC2=O)cc1 (stereo unspecified), the inhibition falls from 3.88% to 2.77%.

Going from COc1ccc(CN(CC(=O)NC2CCCC2)C(=O)CCC(=O)Nc2cc(C)on2)cc1 to CCOC(=O)c1cnc(SCC(=O)Nc2ccccc2C(=O)OC)nc1N, the inhibition rises from -2.23% to 4.94%.

Compared with CCn1c2ccccc2c2cc(NC(=S)N3CCOCC3)ccc21, C=CCN(C(=O)Cn1ncc2c1-c1cc(C)ccc1OC2)c1ccccc1 is lower in inhibition: 5.56% for the first, 3.48% for the second.

First: CCNc1nc(NC(C)C)nc(OCCOC(=O)c2ccccc2)n1
Second: COC(=O)c1ccc(CSc2nnc(NC(C)C)s2)cc1
The inhibition of the first is lower: 2.57% for the first, 8.02% for the second.

Compared with CCOCCn1c(C(C)C)nc2ccccc21, COc1ccccc1C(c1nnnn1C(C)(C)C)N1CCN(Cc2ccccc2)CC1 (stereo unspecified) is lower in inhibition: 0.21% for the first, -0.02% for the second.

First: Cc1nn(Cc2ccccc2)c2c1C(c1ccccc1)C(C#N)=C(N)O2 (stereo unspecified)
Second: CCCc1cc(=O)[nH]c(SCC(=O)c2cc(C)n(CCC)c2C)n1
The inhibition of the first is lower: 4.23% for the first, 9.55% for the second.
